Only a selection was taken, and the strongest signals are over-represented in it overall.
Key:
Assay in all cases: glycan array binding signal (z-score within array); higher = stronger binding
Settings in all cases: glycan notation: IUPAC condensed, linker removed
[1] = molecular target: Fuc(a1-2)Gal(b1-3)GlcNAc(b1-2)Man(a1-3)[Fuc(a1-2)Gal(b1-3)GlcNAc(b1-2)Man(a1-6)]Man(b1-4)GlcNAc(b1-4)GlcNAc
How it was run: (§1)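 Arrays were curated from the Consortium for Functional Glycomics database, 3228 in total, and kept only where the protein sequence was available. Binding is expressed as a within-array Z-score. This score was averaged across arrays of the same protein sequence at different concentrations or buffers and across linkers, and negative values can be read as non-binding.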

[2] = molecular target: Fuc(a1-2)Gal(b1-3)[Fuc(a1-4)]GlcNAc
How it was run: as §1

[3] = molecular target: Fuc(a1-2)Gal(b1-4)GlcNAc(b1-2)Man
How it was run: as §1

[4] = molecular target: Fuc(a1-2)Gal(b1-4)[Fuc(a1-3)]GlcNAc(b1-3)[Neu5Ac(a2-6)Gal(b1-4)GlcNAc(b1-6)]Gal(b1-4)Glc
How it was run: as §1

[5] = molecular target: Fuc(a1-3)[Gal(b1-4)]GlcNAc(b1-3)GalNAc
How it was run: as §1

[6] = molecular target: Fuc(a1-3)[Gal3S(b1-4)]GlcNAc6S
How it was run: as §1

Gal(a1-3)Gal(b1-3)GlcNAc = molecular target: Gal(a1-3)Gal(b1-3)GlcNAc
How it was run: as §1

[7] = molecular target: Gal(a1-3)Gal(b1-3)[Fuc(a1-4)]GlcNAc(b1-2)Man(a1-3)[Gal(a1-3)Gal(b1-3)[Fuc(a1-4)]GlcNAc(b1-2)Man(a1-6)]Man(b1-4)GlcNAc(b1-4)GlcNAc
How it was run: as §1

Gal(a1-3)GalNAc = molecular target: Gal(a1-3)GalNAc
How it was run: as §1

Gal(a1-4)Gal(b1-4)Glc = molecular target: Gal(a1-4)Gal(b1-4)Glc
How it was run: as §1

Gal(b1-3)Gal(b1-4)GlcNAc = molecular target: Gal(b1-3)Gal(b1-4)GlcNAc
How it was run: as §1

[8] = molecular target: Gal(b1-3)GlcNAc(b1-3)Gal(b1-4)[Fuc(a1-3)]GlcNAc(b1-6)[Gal(b1-3)GlcNAc(b1-3)]Gal(b1-4)Glc
How it was run: as §1

[9] = molecular target: Gal(b1-3)[Fuc(a1-4)]GlcNAc(b1-3)Gal(b1-3)[Fuc(a1-4)]GlcNAc
How it was run: as §1

[10] = molecular target: Gal(b1-4)GlcNAc(b1-2)Man(a1-6)[GlcNAc(b1-2)Man(a1-3)]Man(b1-4)GlcNAc(b1-4)GlcNAc
How it was run: as §1

[11] = molecular target: Gal(b1-4)GlcNAc(b1-3)Gal(b1-4)GlcNAc
How it was run: as §1

[12] = molecular target: Gal(b1-4)GlcNAc(b1-3)Gal(b1-4)GlcNAc(b1-2)[Gal(b1-4)GlcNAc(b1-3)Gal(b1-4)GlcNAc(b1-6)]Man(a1-6)[Gal(b1-4)GlcNAc(b1-3)Gal(b1-4)GlcNAc(b1-2)Man(a1-3)]Man(b1-4)GlcNAc(b1-4)GlcNAc
How it was run: as §1

[13] = molecular target: Gal(b1-4)GlcNAc(b1-3)Gal(b1-4)GlcNAc(b1-2)[Gal(b1-4)GlcNAc(b1-3)Gal(b1-4)GlcNAc(b1-6)]Man(a1-6)[Gal(b1-4)GlcNAc(b1-3)Gal(b1-4)GlcNAc(b1-2)Man(a1-3)]Man(b1-4)GlcNAc(b1-4)[Fuc(a1-6)]GlcNAc
How it was run: as §1

[14] = molecular target: Gal(b1-4)GlcNAc(b1-3)Gal(b1-4)GlcNAc(b1-3)Gal(b1-4)GlcNAc(b1-2)Man(a1-3)[Gal(b1-4)GlcNAc(b1-3)Gal(b1-4)GlcNAc(b1-3)Gal(b1-4)GlcNAc(b1-2)Man(a1-6)]Man(b1-4)GlcNAc(b1-4)[Fuc(a1-6)]GlcNAc
How it was run: as §1

[15] = molecular target: Gal(b1-4)GlcNAc(b1-3)Gal(b1-4)GlcNAc(b1-3)Gal(b1-4)GlcNAc(b1-3)Gal(b1-4)GlcNAc(b1-3)Gal(b1-4)GlcNAc(b1-2)Man(a1-3)[Gal(b1-4)GlcNAc(b1-3)Gal(b1-4)GlcNAc(b1-3)Gal(b1-4)GlcNAc(b1-3)Gal(b1-4)GlcNAc(b1-3)Gal(b1-4)GlcNAc(b1-2)Man(a1-6)]Man(b1-4)GlcNAc(b1-4)GlcNAc
How it was run: as §1

[16] = molecular target: Gal(b1-4)GlcNAc(b1-3)Gal(b1-4)GlcNAc(b1-3)[Gal(b1-4)GlcNAc(b1-3)Gal(b1-4)GlcNAc(b1-6)]GalNAc
How it was run: as §1

[17] = molecular target: Gal(b1-4)GlcNAc(b1-3)[Fuc(a1-3)GlcNAc(b1-6)]Gal(b1-4)Glc
How it was run: as §1

[18] = molecular target: Gal(b1-4)GlcNAc(b1-6)[Gal(b1-3)]GalNAc
How it was run: as §1

Gal3S(b1-3)GlcNAc = molecular target: Gal3S(b1-3)GlcNAc
How it was run: as §1

[19] = molecular target: Gal3S(b1-3)[Fuc(a1-4)]GlcNAc
How it was run: as §1

[20] = molecular target: Gal3S(b1-4)[Fuc(a1-3)]Glc6S
How it was run: as §1

[21] = molecular target: Gal3S(b1-4)[Fuc(a1-3)]GlcNAc6S
How it was run: as §1

Gal3S6S(b1-4)GlcNAc6S = molecular target: Gal3S6S(b1-4)GlcNAc6S
How it was run: as §1

B1: EULS2 M2 (Oryza sativa) (protein)
chain: MVYCRANPNYAMTARNGAVVLAPANPKDEYQHWIKDMRWSTSIKDEEGYPAFALVNKATGQAIKHSLGQSHPVRLVPYNPEVMDESVLWTESRDVGNGFRCIRMVNNIYLNFDAFHGDKYHGGVRDGTDIVLWKLCEGDSQRWKIQPYYILEQKLISEEDLNSAVDHHHHHH
glycan array binding signal (z-score) [1]: 2.57
glycan array binding signal (z-score) [2]: 0.051
glycan array binding signal (z-score) [3]: -0.221
glycan array binding signal (z-score) [4]: -0.288
glycan array binding signal (z-score) [5]: -0.239
glycan array binding signal (z-score) [6]: 0.046
glycan array binding signal (z-score) (Gal(a1-3)Gal(b1-3)GlcNAc): 6.13
glycan array binding signal (z-score) [7]: 0.228
glycan array binding signal (z-score) (Gal(a1-3)GalNAc): -0.346
glycan array binding signal (z-score) (Gal(a1-4)Gal(b1-4)Glc): -0.552
glycan array binding signal (z-score) (Gal(b1-3)Gal(b1-4)GlcNAc): -0.911
glycan array binding signal (z-score) [8]: -0.897
glycan array binding signal (z-score) [9]: -0.418
glycan array binding signal (z-score) [10]: -0.086
glycan array binding signal (z-score) [11]: 0.298
glycan array binding signal (z-score) [12]: 1.3
glycan array binding signal (z-score) [13]: 0.142
glycan array binding signal (z-score) [14]: -0.152
glycan array binding signal (z-score) [15]: 2.79
glycan array binding signal (z-score) [16]: -0.129
glycan array binding signal (z-score) [17]: -0.485
glycan array binding signal (z-score) [18]: 0.142
glycan array binding signal (z-score) (Gal3S(b1-3)GlcNAc): -0.359
glycan array binding signal (z-score) [19]: -0.012
glycan array binding signal (z-score) [20]: 0.271
glycan array binding signal (z-score) [21]: 3.8
glycan array binding signal (z-score) (Gal3S6S(b1-4)GlcNAc6S): 13.3

From the supplement of paper PMC8728848
